From PubChem BioAssay (NCATS)
Results filed as inconclusive are left out. A number with no mark means an inactive call. Activity calls are given as the source filed them. The call rests on the fitted dose curve; tested in HEK293 reporter line.

Experiment: qHTS for Inhibitors of the Functional Ribonucleoprotein Complex (vRNP) of Lassa (LASV) Arenavirus: LASV Primary Screen - GLuc reporter signal (AID 1347082); further: nearly all actives have a fitted effect of over 60% in size
Settings: LASV minigenome vRNP, Gaussia luciferase reporter; series mostly up to 57.5 µM; activity change, negative = inhibition: at the top concentration
On the % scale 0 is the no-effect control and ±100 the full control effect.

Row | SMILES | activity change, negative = inhibition [%] | Potency
1 | Cc1cccc(C(=O)O)c1O | -1.69 | 
2 | CC(=O)OC[C@H]1O[C@@H](OC(C)=O)[C@H](OC(C)=O)[C@@H]1OC(C)=O | -5.32 | 
3 | CNCCCC12CCC(c3ccccc31)c1ccccc12 |  | inactive
4 | Cc1scc2c1N(C(=O)CN1CCN(C)CC1)c1ccccc1NC2=O |  | inactive
5 | CNCc1ccccc1 | 3.99 | 
6 | Cc1cc(O)c2c(O)c3c(O)cccc3cc2c1 | -8.81 | 
7 | O=c1c(-c2ccc(O)cc2)coc2cc(O)cc(O)c12 |  | inactive
8 | Cc1ccc(C(=O)c2ccc(CC(=O)O)n2C)cc1 | -4.17 | 
9 | CCN(CC)C(=O)c1ccc(O)c(OC)c1 |  | inactive
10 | Cc1ccc(S(=O)(=O)NC(=O)NC2CCCCCCC2)cc1 | 9.11 | 
11 | NS(=O)(=O)c1cc2c(cc1Cl)NC(C(Cl)Cl)NS2(=O)=O (centres undefined) |  | inactive
12 | C[N+]1(C)[C@@H]2CC(OC(=O)[C@H](CO)c3ccccc3)C[C@H]1[C@@H]1O[C@@H]12 (some centres undefined) | -4.21 | 
13 | CC(=O)OCC1=C(C(=O)O)N2C(=O)[C@@H](NC(=O)Cc3cccs3)[C@H]2SC1 |  | inactive
14 | CCN(CC)S(=O)(=O)c1ccc(C(=O)O)cc1 | 12.6 | 
15 | CCCCCCCCCCCCCCCC(=O)NCCO |  | inactive
16 | Cc1cc(NS(=O)(=O)c2ccc(N)cc2)no1 |  | inactive
17 | CCCCCCCCCCCCCCCCCC(=O)O | 5.15 | 
18 | CC(C)NCC(O)c1cc(O)cc(O)c1 (centres undefined) |  | inactive
19 | CC1(COc2ccc(CC3SC(=O)NC3=O)cc2)CCCCC1 (centres undefined) | -1.68 | 
20 | NS(=O)(=O)c1cc(C(=O)O)cc(N2CCCC2)c1Oc1ccccc1 | -5.54 | 

Row | SMILES | activity change, negative = inhibition [%] | Potency
21 | NS(=O)(=O)c1ccc(C(=O)O)cc1 | -3.1 | 
22 | O=C(c1ccco1)N1CCNCC1 | 6.74 | 
23 | CN(C)CCN1CCN(c2cccc(Cl)c2)C1=O | -9.29 | 
24 | O=C(NCC(O)CO)c1c(I)c(C(=O)NCC(O)CO)c(I)c(N(CCO)C(=O)CO)c1I (centres undefined) | -2.7 | 
25 | CC(O)CN(CCN(CC(C)O)CC(C)O)CC(C)O (centres undefined) | -3.71 | 
26 | CN1CC(=O)NC1=N | -3.24 | 
27 | C[C@H](CS)C(=O)N1CCC[C@H]1C(=O)O |  | inactive
28 | COC(=O)c1cccnc1 |  | inactive
29 | O=C(O)c1cc(=O)c2ccccc2o1 | -13.7 | 
30 | CC(C)NCC(O)c1ccc(NS(C)(=O)=O)cc1 (centres undefined) |  | inactive
31 | CCOC(=O)O[C@]1(C(=O)OCCl)CC[C@H]2[C@@H]3CCC4=CC(=O)C=C[C@]4(C)[C@H]3[C@@H](O)C[C@@]21C | 8.88 | 
32 | CC(=O)NCCCCCC(=O)O | 2.11 | 
33 | O=C(COCCOCCOCC(=O)Nc1c(I)cc(I)c(C(=O)O)c1I)Nc1c(I)cc(I)c(C(=O)O)c1I | -5.13 | 
34 | CN1[C@@H]2CCC[C@@H]1CC(NC(=O)c1nn(C)c3ccccc13)C2 (some centres undefined) | 2.05 | 
35 | C[C@]12C=CC(=O)C=C1CC[C@@H]1[C@@H]2C(=O)C[C@@]2(C)[C@H]1CC[C@]2(O)C(=O)CO |  | inactive
36 | CC(C)[C@H](N)C(=O)OCCOCn1cnc2c(=O)[nH]c(N)nc21 |  | inactive
37 | COc1ccc(C(=O)c2ccccc2)c(O)c1 | -5.74 | 
38 | COc1ccc(C(=O)NCc2ccc(OCCN(C)C)cc2)cc1OC | -16.6 | 
39 | CC[C@H]1OC(=O)[C@H](C)[C@@H](O[C@H]2C[C@@](C)(OC)[C@@H](O)[C@H](C)O2)[C@H](C)[C@@H](O[C@@H]2O[C@H](C)C[C@H](N(C)C)[C@@H]2O)[C@](C)(O)C[C@@H](C)CN(C)[C@H](C)[C@@H](O)[C@]1(C)O | 9.28 | 
